Compound activity (PubChem)
UGM FP inh – blocks M. tuberculosis UGM enzyme | AID 504406 | purified UGM, fluorescence polarization probe displacement | 320,000 compounds, 0.06% hits | P9WIQ1 | inhibition, % at 10 µM; in the data active = inhibition above about 10%, passing the limit was not always enough
Rv3671c protease – inhibits the M. tuberculosis serine protease Rv3671c | 320,000 compounds, 0.048% hits | inhibition, % at 5.96 µM; in the data active = inhibition above about 38%;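 also: extracellular domain of Rv3671c used as enzyme; 0% = enzyme with DMSO and 100% = no enzyme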
CCHF vOTU inh-1 – blocks the CCHF virus ovarian tumor domain protease; CCHFV vOTU protease, Pep-AMC fluorescence; 370,000 compounds, 0.55% hits; inhibition, % at 11.5 µM; also: 0% = vehicle wells with enzyme and 100% = no enzyme wells
Mtb bLac sens – beta-lactam sensitization of Mtb H37Rv; M. tuberculosis H37Rv growth with meropenem, percent inhibition; inhibition, % at 25 µM; 330,000 compounds, 0.27% hits; call rule not given here;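 also: growth measured after seven days incubation then overnight dye step; 0% = bacteria only wells and 100% = bacteria with antibiotic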
RecA splice inh – inhibitors of M. tuberculosis RecA intein splicing | cell-free RecA intein splicing, fluorescence | inhibition, % (no concentration beside the values) | 290,000 compounds, 0.75% hits; in the data active = inhibition above about 30%;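 also: 0% = vehicle wells and 100% = reference inhibitor control wells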
Target sequence (P9WHJ3 whole entry, looked up, canonical isoform): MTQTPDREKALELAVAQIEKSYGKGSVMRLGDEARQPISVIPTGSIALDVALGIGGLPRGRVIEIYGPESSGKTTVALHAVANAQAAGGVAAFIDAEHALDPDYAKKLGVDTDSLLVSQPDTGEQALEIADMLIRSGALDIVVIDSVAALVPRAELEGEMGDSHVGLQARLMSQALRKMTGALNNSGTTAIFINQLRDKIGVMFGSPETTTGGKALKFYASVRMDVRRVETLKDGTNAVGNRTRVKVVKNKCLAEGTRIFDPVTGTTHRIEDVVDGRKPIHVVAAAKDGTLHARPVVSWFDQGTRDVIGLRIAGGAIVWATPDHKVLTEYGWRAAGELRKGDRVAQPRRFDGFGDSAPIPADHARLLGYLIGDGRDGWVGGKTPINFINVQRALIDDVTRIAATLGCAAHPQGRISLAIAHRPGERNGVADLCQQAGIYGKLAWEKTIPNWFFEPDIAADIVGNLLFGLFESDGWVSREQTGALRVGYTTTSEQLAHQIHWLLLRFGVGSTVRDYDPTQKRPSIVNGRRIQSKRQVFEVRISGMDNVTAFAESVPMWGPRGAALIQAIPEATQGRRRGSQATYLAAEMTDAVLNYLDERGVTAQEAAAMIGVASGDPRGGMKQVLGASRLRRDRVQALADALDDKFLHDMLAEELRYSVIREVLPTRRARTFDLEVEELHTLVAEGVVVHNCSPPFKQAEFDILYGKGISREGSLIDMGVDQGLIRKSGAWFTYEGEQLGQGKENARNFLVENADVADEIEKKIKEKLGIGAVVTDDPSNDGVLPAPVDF
CCHF vOTU inh-2 – confirmation of CCHF virus vOTU protease inhibitors | shares compounds with CCHF vOTU inh-1 | Recombinant CCHFV vOTU, Pep-AMC fluorescence | inhibition, % at 11.5 µM | 1,900 compounds, 17% hits | AID 686976
* hit, by the source's call. This is a sample that favours compounds with a hit; in the whole collection about 1.2% have one here. Rule as the data show it, unless noted: active = inhibition above about 30%; inactive = the rest.

Results for C=CCN1[C@H](C)COc2cc(N3CCCC3)ccc2S1(=O)=O ?
CCHF vOTU inh-1: -7

How did CC(C)=CCC[C@@]1(C(=O)O)[C@@H]2C/C=C(\C)CC/C=C(\C)CC[C@H]1[C@]1(CC2)CO1 do in these assays?
CCHF vOTU inh-1: 10

What do the screens show for `CC(=O)CC[C@H]1CC[C@]2(CCCN(Cc3nccn3C)C2)O1`?
CCHF vOTU inh-1: -1

How did CC1CC1C(=O)N1CCN(S(=O)(=O)c2cc(C(F)(F)F)cc(C(F)(F)F)c2)CC1 (stereo unspecified) do in these assays?
UGM FP inh: 0; Rv3671c protease: -18; CCHF vOTU inh-1: 30*; Mtb bLac sens: -2; CCHF vOTU inh-2: -11

Results for O=C(Nc1ccc(C(=O)O)cc1)/C(=C\C=C\c1ccccc1)NC(=O)c1cccc(Br)c1 ?
UGM FP inh: 4; Rv3671c protease: -29; CCHF vOTU inh-1: 30*; Mtb bLac sens: 0; RecA splice inh: 14; CCHF vOTU inh-2: 22

What do the screens show for `CCOC(=O)N1C(=O)C[C@](Sc2ccc(OC)cc2)(C(=O)N2CCN(c3ncccn3)CC2)[C@H]1c1ccc(OC)cc1`?
CCHF vOTU inh-1: 0

How did CN1/C(=C\C=C2C(=O)NC(=O)NC2=O)C(C)(C)c2ccccc21 do in these assays?
UGM FP inh: 7; Rv3671c protease: -2; CCHF vOTU inh-1: 36*; Mtb bLac sens: -1; RecA splice inh: -8; CCHF vOTU inh-2: 37*

Results for Cc1ccc(-c2cc(C(=O)NN=Cc3c(O)ccc4ccccc34)[nH]n2)cc1C ?
CCHF vOTU inh-1: -2

How did C=CCc1ccc(OCCCNCc2ccccc2)c(OC)c1 do in these assays?
UGM FP inh: 0; Rv3671c protease: -3; CCHF vOTU inh-1: 31*; Mtb bLac sens: 4; RecA splice inh: 2; CCHF vOTU inh-2: -5

What do the screens show for `O=C(CNc1cccc2ccccc12)N/N=C/c1ccc[nH]1`?
UGM FP inh: 1; Rv3671c protease: -6; CCHF vOTU inh-1: -2; Mtb bLac sens: -7; RecA splice inh: 1

Results for COc1ccc(C2CC(=O)C(c3ccc(C)cc3)=CN2Cc2ccccc2)cc1 (stereo unspecified) ?
CCHF vOTU inh-1: 4

What do the screens show for `COC(=O)[C@]12C[C@H](CC(=O)NCc3ccc(C)o3)C(=O)N(CCc3ccc(OC)c(OC)c3)C1=C[C@H](C1CCCC1)O[C@@H]2C`?
CCHF vOTU inh-1: 6

Results for O=[N+]([O-])c1c(NCCCO)cc(Sc2nc3ccccc3s2)c2nonc12 ?
UGM FP inh: 5; Rv3671c protease: -24; Mtb bLac sens: 96; RecA splice inh: 26

What do the screens show for `Cc1ccc(C(=O)N(C)[C@H]2C[C@H]3c4[nH]c5c(-c6ccc7c(c6)OCO7)cccc5c4CCN3C[C@H]2[C@H](C)O)cc1`?
CCHF vOTU inh-1: -3

Results for Cc1nc2c(C(=O)NCCC(C)C)c[nH]n2c(=O)c1Cc1ccccc1F ?
UGM FP inh: 2; Rv3671c protease: -1; CCHF vOTU inh-1: 41*; Mtb bLac sens: 0; RecA splice inh: 5; CCHF vOTU inh-2: 12

Results for CCOC(=O)C1=C(CC)Nc2ccccc2N/C1=N\S(=O)(=O)c1ccc(C(=O)OCC)cc1 ?
UGM FP inh: 3; Rv3671c protease: 4; CCHF vOTU inh-1: 30*; Mtb bLac sens: -4; RecA splice inh: 3; CCHF vOTU inh-2: 6

Results for O=[N+]([O-])c1cc2cccnc2c2ncccc12 ?
UGM FP inh: 1; Rv3671c protease: -3; CCHF vOTU inh-1: -3; Mtb bLac sens: 95

Results for CCN(CC)c1ccc(S(=O)(=O)N2CCOCC2)cc1NC(=O)CSc1nncs1 ?
UGM FP inh: -3; Rv3671c protease: 0; Mtb bLac sens: -8; RecA splice inh: -7

How did CCOC(=O)c1cc2c(ccn2C)n1CC(=O)N(Cc1ccccc1)c1ccccc1 do in these assays?
UGM FP inh: -1; Rv3671c protease: -4; CCHF vOTU inh-1: 55*; Mtb bLac sens: 11; RecA splice inh: 12; CCHF vOTU inh-2: 3

What do the screens show for `COc1cc(/C=N/NC(=O)c2cc[n+]([O-])cc2)ccc1O`?
UGM FP inh: 3; Rv3671c protease: 5; CCHF vOTU inh-1: 30*; Mtb bLac sens: -13; RecA splice inh: 0; CCHF vOTU inh-2: -11

What do the screens show for `CCN(C(=O)CSc1nnc(SC(C)C)s1)C1CCS(=O)(=O)C1` (stereo unspecified)?
UGM FP inh: -1; Rv3671c protease: 7; CCHF vOTU inh-1: 37*; Mtb bLac sens: -1; CCHF vOTU inh-2: -11

Results for Nc1c(Sc2ccccc2)c(=O)[nH]c(=O)n1Cc1ccccc1 ?
UGM FP inh: -1; Rv3671c protease: -11; CCHF vOTU inh-1: 7; Mtb bLac sens: -1; RecA splice inh: 1

How did Cc1cccc(C(=O)N[C@@H](C)C(=O)N2CCN(c3ncccn3)CC2)c1 do in these assays?
UGM FP inh: 1; Rv3671c protease: 0; CCHF vOTU inh-1: 34*; Mtb bLac sens: -4; CCHF vOTU inh-2: -27

Results for O=C(N[C@H](Cc1ccccc1)C(=O)NCc1cccc2ccccc12)[C@H]1O[C@@H](n2ccc(=O)[nH]c2=O)[C@H](O)[C@@H]1O ?
CCHF vOTU inh-1: -8

Results for Oc1ccccc1CNc1cccc2cccnc12 ?
UGM FP inh: 1; Rv3671c protease: -46; CCHF vOTU inh-1: 52*; Mtb bLac sens: -1; RecA splice inh: 4; CCHF vOTU inh-2: 91*

Results for COC[C@@H](OC(C)=O)[C@H]1OCc2ccccc2[C@@H]1/C=C/c1ccccc1 ?
CCHF vOTU inh-1: -3

What do the screens show for `COc1ccc(C=C2C(=O)c3ccccc3C2=O)cc1O`?
UGM FP inh: -1; Rv3671c protease: -9; CCHF vOTU inh-1: 2; Mtb bLac sens: -1; RecA splice inh: 25

How did COC(=O)[C@]12C[C@H](CC(=O)NCc3cccs3)C(=O)N(Cc3ccco3)C1=C[C@H](COCc1ccccc1)O[C@@H]2C do in these assays?
CCHF vOTU inh-1: -3

How did CC(C)(C)c1nnc(N/N=C/c2ccccc2O)n(N)c1=O do in these assays?
UGM FP inh: 3; Rv3671c protease: -4; CCHF vOTU inh-1: 4; Mtb bLac sens: 7; RecA splice inh: -7

What do the screens show for `CCOC(=O)C1=C(C)NC(SCC(N)=O)=C(C#N)C1c1cccs1` (stereo unspecified)?
UGM FP inh: -1; Rv3671c protease: -5; CCHF vOTU inh-1: -4; Mtb bLac sens: -8; RecA splice inh: 0

Results for CCCCCCCCNS(=O)(=O)CCNCc1ccc(OC)cc1 ?
CCHF vOTU inh-1: 32*; CCHF vOTU inh-2: 6

Results for O=C(NCc1cccs1)C(=O)c1cn(CC(=O)N2CCOCC2)c2ccccc12 ?
UGM FP inh: -2; Rv3671c protease: -3; CCHF vOTU inh-1: -12; Mtb bLac sens: -9; RecA splice inh: 0

Results for COc1ccc(-c2noc(C3CCCN(C(=O)Nc4cc(C)cc(C)c4)C3)n2)cc1 (stereo unspecified) ?
CCHF vOTU inh-1: 0

How did CCN(CC)CCCNC1=C(Cl)C(=O)c2ccccc2C1=O do in these assays?
UGM FP inh: 1; Rv3671c protease: -29; CCHF vOTU inh-1: 56*; Mtb bLac sens: 5; RecA splice inh: 14; CCHF vOTU inh-2: 56*

Results for O=C(c1ccc(COc2ccc(Cl)cc2)o1)N1CCN(Cc2ccc3c(c2)OCO3)CC1 ?
UGM FP inh: 1; Rv3671c protease: -2; CCHF vOTU inh-1: 30*; Mtb bLac sens: 90; RecA splice inh: 13; CCHF vOTU inh-2: 6
